# Screening results as filed in PubChem.
# An excerpt weighted towards active compounds, which were near 4% of everything screened.
# TRHR agonist – activates the human TRH receptor | hit rate 0.18% among 360,000 | AID 493084 | activation, % at 2 µM | P34981 | TRHR cells, calcium flux fluo-8, FDSS agonist mode; further: 0% is about no effect
# Target sequence (P34981 whole entry, looked up): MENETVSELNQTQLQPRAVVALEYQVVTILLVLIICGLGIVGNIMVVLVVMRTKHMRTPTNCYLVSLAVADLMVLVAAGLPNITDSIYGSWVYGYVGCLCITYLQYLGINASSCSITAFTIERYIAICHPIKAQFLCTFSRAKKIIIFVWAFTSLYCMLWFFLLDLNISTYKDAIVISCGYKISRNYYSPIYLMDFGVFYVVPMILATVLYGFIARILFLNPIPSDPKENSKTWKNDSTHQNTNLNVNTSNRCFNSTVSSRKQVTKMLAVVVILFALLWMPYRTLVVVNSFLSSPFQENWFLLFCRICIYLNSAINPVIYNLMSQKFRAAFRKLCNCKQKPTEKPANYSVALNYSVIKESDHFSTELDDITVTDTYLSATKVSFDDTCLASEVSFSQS
#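 In this calcium-flux screen, cells bearing human TRHR are dye-loaded with fluo-8, baselined for 10 cycles, then exposed to library compounds; positive kinetic calcium responses during the agonist phase mark hits, with TRH as control.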
# D1 antagonist – antagonists of human D1 dopamine receptor. P21728. HEK293 TREx D1 cells, calcium flux, dopamine EC80; hits give low values. activity change, negative = inhibition, % at 10 µM. hit rate 3.2% among 360,000. AID 504652; in the data active means activity change below about -30%; further: on the % scale 0 is the no-effect control and ±100 the full control effect
#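 Tetracycline-induced HEK293 T-REx cells with force-coupled D1 receptor were loaded with a no-wash calcium dye. Compound was added after a 10 s baseline and read kinetically for 180 s; EC80 dopamine was then added and calcium flux followed another 180 s.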
# D1 PAM – potentiators of human D1 dopamine receptor | HEK293 TREx D1 cells, calcium flux, dopamine EC20 potentiation | potentiation, % at 10 µM | hit rate 0.036% among 360,000; in the data active means potentiation above about 30%; further: 0% is about no effect
# TRHR PAM – allosterically enhances the human TRH receptor | enhancement, % at 2 µM | P34981 | TRHR cells, fluo-8 calcium fluorescence, EC20 TRH enhancement | hit rate 0.66% among 360,000; in the data active means enhancement above about 30%; further: 0% is about no effect
#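 Enhancer read-out: after compound pinning and an initial kinetic agonist-mode read, an EC20 of TRH (10 nM final) was injected and fluo-8 calcium signal (Ex 480/Em 530) followed at 1 s/cycle for 100 cycles in TRHR-expressing cells.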
# D1 ag – agonists of human D1 dopamine receptor; HEK293 T-REx D1 cells, calcium flux, agonist mode; activation, % at 2 µM; hit rate 1% among 360,000; AID 504660; further: 0% is about no effect
#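 Agonism was scored from calcium flux recorded over 180 s (1 read/s) after pintool compound addition, following a 10-cycle baseline. Cells were inducible force-coupled HEK293 TREx D1, plated overnight at 30 C and loaded with no-wash calcium dye.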
# Glioma ERSR ind – inducers of ER stress response in human glioma cells. Potency, µM, without a hit: at the highest dose activation, most hits filed as activators. hit rate 0.02% among 420,000. U87-MG GRP78 promoter luciferase reporter, 16 h; active means well fitted activation curve with a large enough effect; inconclusive means small, poorly fitted or top-dose-only effect; inactive means no such curve, though single readings can be large or run the other way; further: potency means the concentration at half of the fitted maximal effect; series mostly up to about 76 µM; % of control where 0% means no effect; nearly all actives have a fitted effect of over 35% in size
#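 ERSR induction read as luciferase luminescence (Bright-Glo, 10 min at room temperature) in stably transfected human U87-MG glioma cells exposed to compounds for 16 h, using GRP78 as sensor.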
# * hit, by the source's call; u = inconclusive; x = no result shown. Unless noted, no stated cut-off is given here; in the data, active means activation above about 30%; inactive means the rest.
SMILES,TRHR agonist,D1 antagonist,D1 PAM,TRHR PAM,D1 ag,Glioma ERSR ind
CCN(CC)CCCNC(=S)N1CCn2c(nc3ccccc32)C1,0,-8,-1,-2,2,-1%
COc1ccc(-c2nn(-c3ccccc3)cc2C(=O)N(C)CC(=O)Nc2cccc(F)c2)cc1,0,-14,-4,3,3,-2%
Cc1c(Cl)cccc1NC(=O)c1ncoc1-c1ccco1,0,-7,0,1,-1,0%
COc1ccccc1NS(=O)(=O)c1ccc2[nH]c(=O)[nH]c2c1,-3,-5,0,7,3,-5%
CC1(C)Oc2ccc(C(=O)NN)cc2NC1=O,1,-38*,-12,-5,2,-2%
Cc1ccc(-c2csc(N(CCCN(C)C)C(=O)c3ccco3)n2)cc1,0,-1,0,4,1,-7%
COc1cc(C(=O)NNC(=O)C2CCC2)cc(OC)c1OC,0,-48*,-5,4,3,-3%
CCOCCCNc1nc2c(C)cccn2c(=O)c1/C=C1\SC(=S)N(CC(C)C)C1=O,8,-11,-4,16,30*,-3%
COc1ccc(S(=O)(=O)c2c(O)c(C)cc(NC(=O)c3ccccc3)c2C(C)C)cc1,0,-11,-5,-7,1,-3%
Cc1cc(/C=N/NC(=O)CC#N)c(C)n1-c1ccc([N+](=O)[O-])cc1,-1,-37*,-17,-2,0,5%
O=S(=O)(c1ccc(Cl)cc1)c1nc(-c2cccc(Br)c2)oc1NCc1ccccc1,1,-12,0,31*,4,-3%
c1ccc(-c2noc(CSc3nnc(Cc4cccs4)n3-c3ccccc3)n2)cc1,1,8,-2,40*,5,-3%
Cc1ccc(CN2C(=O)CSC2c2ccccc2F)cc1 (configuration not stated),0,-22,-2,-11,0,-3%
CN(Cc1cccnc1)C(=O)CC1C(=O)NCCN1CC(c1ccccc1)c1ccccc1 (configuration not stated),1,5,-1,3,0,-4%
COc1ccc(-n2c(=S)[nH]c3cc(C(=O)Nc4cc(C(N)=O)ccc4OC)ccc3c2=O)c(OC)c1,0,2,-7,-3,-1,-5%
O=C(Nc1ccc2c(c1)ncn2-c1ccccc1)c1ccco1,1,6,0,5,4,3%
COC(=O)C1=C(N)Oc2cc(C)n(C)c(=O)c2C1c1ccc(Cl)c(Cl)c1 (configuration not stated),0,-33*,-3,-6,0,-5%
COc1ccc(CN2CCn3nc(C(=O)NC(C)C)cc3C2=O)cc1,0,x,-5,3,-2,2%
Cc1ccc(-c2cn3nc(N4CCCC(C(=O)NCc5ccccc5F)C4)sc3n2)cc1 (configuration not stated),0,3,0,30*,0,2%
CCC(=O)NC(c1ccc(C)s1)c1cc(Cl)c2cccnc2c1O (configuration not stated),1,-58*,-7,4,10,x
COc1ccc(CC2(CO)CCN(Cc3cccc(OC)c3OC)CC2)cc1,4,-7,-6,-1,10,1%
CCCCn1c(C(C)NC(=O)CCC)nc2ccccc21 (configuration not stated),-1,0,-8,-6,1,-2%
Cc1ccc(S(=O)(=O)NCCc2nnc3ccc(SCC(=O)Nc4c(C)cc(C)cc4C)nn23)cc1,0,5,1,-1,-1,-3%
COc1ccc(-c2ccc3c(c2)S(=O)(=O)c2cccc(C(=O)NC4CCCCC4)c2C3=O)cc1OC,1,11,1,1,2,-2%
COc1ccc(CCNc2ncnc3c2cnn3-c2cccc(Cl)c2)cc1,1,-16,-4,3,3,-4%
SMILES,TRHR agonist,D1 antagonist,D1 PAM,TRHR PAM,D1 ag,Glioma ERSR ind
O=C(NCCC(=O)N(CCc1ccccc1)Cc1ccccc1)c1ccc(Br)cc1,0,-8,-2,-3,11,-3%
O=C(Nc1cccc([N+](=O)[O-])c1)c1cc2ccccc2cc1O,5,-42*,-7,-3,24,0%
Cc1cccc(Cn2c(SCc3ccc(C(=O)NCCc4ccccc4)cc3)nc3ccncc32)c1,1,-12,-4,-2,9,-1%
O=C(CCN1C(=O)C2CCCCC2C1=O)N1CCN(S(=O)(=O)c2cccc(F)c2)CC1 (configuration not stated),0,-16,-7,30,0,-3%
Cc1cc(C)cc(OCC(=O)N2N=C(C(F)(F)F)CC2(O)C(C)(C)C)c1 (configuration not stated),0,-12,-6,6,34*,-5%
CCC1Oc2ccccc2N(CC(=O)NCCCN2CCN(c3ccc(OC)cc3)CC2)C1=O (configuration not stated),0,-90*,-6,0,6,3%
O=C(O)c1ccc(CNCc2c(Cl)cccc2Cl)cc1,1,-51*,-13,-1,2,-2%
Cc1ccc(C(=O)NCCc2csc(C)n2)cc1,-1,-27,-3,13,-1,-5%
O=C(Cn1c(-c2cccs2)cc2cc(F)ccc21)N1CCN(c2ccccc2)CC1,1,6,-1,1,1,-5%
COCc1c(C(=O)N2CCN(CCOc3ccccc3)CC2)oc2ccccc12,0,-45*,x,-5,5,-3%
CC1CCc2cc(F)ccc2N1C(=O)CSc1nnc2c(n1)[nH]c1ccc(F)cc12 (configuration not stated),1,-37*,-8,0,13,-2%
COc1ccc(NC(=O)CN2CCC(C(N)=O)(N3CCCCC3)CC2)c(OC)c1,0,-37*,-8,-5,0,-3%
Cc1sc(NC(=O)c2sc3nc4c(C)cccc4cc3c2N)c(C#N)c1C,0,23,0,2,55*,-2%
CSc1cccc(NC(=O)CN(c2ccc(C)cc2C)S(C)(=O)=O)c1,0,-1,-5,0,3,-3%
COc1ccccc1NC(=O)c1sc2nc3c(cc2c1N)CN(Cc1ccccc1)CC3,0,-10,0,2,0,-2%
COc1cccc(-c2cc(C(=O)NCCc3ccc(C)cc3)[nH]n2)c1,-1,-70*,-3,0,9,-4%
Oc1c(CN2CCN(c3ccccc3)CC2)cc(Br)c2cccnc12,1,-87*,-3,16,0,2%
